Compounds without any hit were thinned out: in the full panel of roughly 83,000, 20% have a hit.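 96-well plates, one dose, 48 hours. Percent growth reported; active if below 10.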 Unmarked numbers belong to inactive results.

The subject of this test is OVCAR-5 ovarian. The test is described as follows: NCI-60 one-dose screen, 48 h (100 = growth as untreated, 0 = no growth, -100 = all killed). The note with it: 10 µM unless noted.
Regarding `Cc1cc(C)c(S(=O)(=O)N2CCN(c3cc4c(cc3F)c(=O)c(C(=O)O)cn4C3CC3)CC2)c(C)c1`, the growth is 42.2%.
The figure for `CCn1cc(C(=O)O)c(=O)c2cc(F)c(N3CCN(S(=O)(=O)c4ccc(OC)c(OC)c4)CC3)cc21` is 102%; for `Cc1ccc(S(=O)(=O)OCC(=O)Nc2ccc(C(=O)O)c(O)c2)cc1` it is 102%.
In the case of `O=S(=O)(c1ccccc1)n1ccc(-c2ccc3c(c2)CCO3)n1`, the growth was 103%.
Consider `Clc1ccc(-c2nc(-c3ccco3)cn3ccnc23)cc1`, for which the growth was 87.9%.
The figure for `CCn1cc(C(=O)O)c(=O)c2cc(F)c(N3CCN(S(=O)(=O)c4cccc5ccccc45)CC3)cc21` is 15.5%; for `O=P([O-])(O)OP(=O)([O-])O.[NH-][C@H]1CCCC[C@@H]1[NH-].[OH-].[OH-].[Pt+4]` it is 95.2%.
The figure for `O=C(CC(O)c1ccncc1)c1ccccc1` (stereo not drawn) is 104%.
The figure for `O=c1oc2c([nH]c3ccc4ccccc4c32)c2ccccc12` is 112%; for `Nc1c(C(=O)Nc2ccccc2)sc2nc3c(cc12)CCC3` it is 99.4%.
For `COc1ccc(C2CC(c3cccs3)=NN2c2ccc(S(=O)(=O)NC(=O)NCc3cccc(OC)c3)cc2)cc1` (stereo not drawn), the growth was 113%.
In the case of `COc1cc(NC(=O)CSc2nc3ccc(C)cc3c(=O)n2-c2ccccc2)cc(OC)c1OC`, the growth is 99.5%.
Take `Cc1ccc(S(=O)(=O)OC2COCOC2C(OS(=O)(=O)c2ccc(C)cc2)C2OCOCC2OS(=O)(=O)c2ccc(C)cc2)cc1` (stereo not drawn): the growth was 101%.

(Values after PubChem BioAssay (NCI).)
